Measured values published in PubChem BioAssay (NCI).
Several values for one entry are separate records, joined by “and”; a condition that tells them apart may be missing. Equal values may be shown once. About 83,000 compounds went through this panel and 20% of them were active in at least one assay; those are over-represented in the sample as a whole.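 Cells were grown in 96-well plates and exposed to the test compound at a single concentration for 48 hours; results are reported as percent growth, with values below 10 considered active.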 Activity calls are given as the source filed them.

How the values were obtained:
Test in all cases: NCI-60 one-dose screen, 48 h (100 = growth as untreated, 0 = no growth, -100 = all killed)
Conditions in all cases: 10 µM
NCI-H23 lung = tested on: NCI-H23 lung
NCI-H522 lung = tested on: NCI-H522 lung
MDA-MB-231 breast = tested on: MDA-MB-231 breast
M14 melanoma = tested on: M14 melanoma
SK-MEL-5 melanoma = tested on: SK-MEL-5 melanoma
UACC-62 melanoma = tested on: UACC-62 melanoma
LOX IMVI melanoma = tested on: LOX IMVI melanoma
MOLT-4 leukemia = tested on: MOLT-4 leukemia
SR leukemia = tested on: SR leukemia
OVCAR-8 ovarian = tested on: OVCAR-8 ovarian
OVCAR-5 ovarian = tested on: OVCAR-5 ovarian
OVCAR-4 ovarian = tested on: OVCAR-4 ovarian
SK-OV-3 ovarian = tested on: SK-OV-3 ovarian
IGROV1 ovarian = tested on: IGROV1 ovarian
HS 578T breast = tested on: HS 578T breast
T-47D breast = tested on: T-47D breast
SW-620 colon = tested on: SW-620 colon
MCF7 breast = tested on: MCF7 breast
HCT-116 colon = tested on: HCT-116 colon
KM12 colon = tested on: KM12 colon

Structure (SMILES) | growth (NCI-H23 lung) | growth (NCI-H522 lung) | growth (MDA-MB-231 breast) | growth (M14 melanoma) | growth (SK-MEL-5 melanoma) | growth (UACC-62 melanoma) | growth (LOX IMVI melanoma) | growth (MOLT-4 leukemia) | growth (SR leukemia) | growth (OVCAR-8 ovarian) | growth (OVCAR-5 ovarian) | growth (OVCAR-4 ovarian) | growth (SK-OV-3 ovarian) | growth (IGROV1 ovarian) | growth (HS 578T breast) | growth (T-47D breast) | growth (SW-620 colon) | growth (MCF7 breast) | growth (HCT-116 colon) | growth (KM12 colon)
CN1C(=O)[C@]23SSC1(C)C(=O)N2[C@H]1Nc2ccccc2C1([C@@]12c4ccccc4N[C@@H]1N1C(=O)C4(C)SS[C@]1(C(=O)N4C)[C@H]2O)[C@@H]3O (stereo partly drawn) | -66.4% (active) | -84.4% (active) | -52.1% (active) | -90% (active) | -99% (active) | -79.2% (active) | -89.9% (active) | -20.6% (active) | 0.169% (active) | -76.1% (active) | -66.2% (active) | -98.7% (active) | -98.8% (active) | -71.7% (active) | -49.4% (active) | -81.3% (active) | -88.2% (active) | -77.4% (active) | -99.5% (active) | -94.4% (active)
CC1=C[C@H]2O[C@@H]3C[C@H]4OC(=O)/C=C\C=C\[C@H]([C@@H](C)O)OCC/C(C)=C/C(=O)OC[C@@]2(CC1)[C@]4(C)[C@]31CO1 | -36.1% (active) | -39.3% (active) | -29.6% (active) | -73.7% (active) | -89.2% (active) | -58.6% (active) | -81.1% (active) | -18.5% (active) | -9.9% (active) | -24.4% (active) | -14.8% (active) | -22.1% (active) | -23.5% (active) | -10.7% (active) | -9.53% (active) | -20% (active) | 0.094% (active) | -10.6% (active) | -28.7% (active) | 3.74% (active)
C/C=C/CC(C)C(O)[C@H](NC(=O)[C@@H]1CCCN1C(=O)C(C)(C)NC(=O)CCCCCCCCC)C(=O)N[C@@](C)(CC)C(=O)N[C@@H](CCC(N)=O)C(=O)N[C@H](CCC(N)=O)C(=O)NC(C)(C)C(=O)NC(C)(C)C(=O)N[C@@H](CCC(N)=O)C(=O)N[C@H](CC(C)C)C(=O)N[C@H](CO)CC(C)C (stereo partly drawn) | 15.6% (inactive) and 49.3% (inactive) | -32.9% (active) and -26.1% (active) | -32.1% (active) and 53.6% (inactive) | -43.6% (active) and 20.4% (inactive) | -54.6% (active) and 12.6% (inactive) | -19.1% (active) and 54.4% (inactive) | -57.3% (active) and 1.46% (active) | 18.8% (inactive) and 54.7% (inactive) | -32.1% (active) and 8.34% (active) | 5.65% (active) and 38.4% (inactive) | 2.04% (active) and 49.9% (inactive) | 81% (inactive) and 87.9% (inactive) | 37.6% (inactive) and 80.8% (inactive) | 34% (inactive) and 72.2% (inactive) | -51.7% (active) and -15.4% (active) | 28.6% (inactive) and 52% (inactive) | 38.1% (inactive) and 93% (inactive) | -2.63% (active) and 45.8% (inactive) | 33.5% (inactive) and 78.4% (inactive) | -32.5% (active) and 10.3% (inactive)
CC(=O)O[C@@H]1[C@@H]2O[C@H]2[C@@](C)(O)C(=O)[C@@H](C)C/C=C/[C@H]2[C@@H]3O[C@]3(C)[C@@H](C)C3[C@H](Cc4ccccc4)NC(=O)[C@@]312 (stereo partly drawn) | 70.4% (inactive) | 18.2% (inactive) | 22% (inactive) | 65.2% (inactive) | 71% (inactive) | 78.8% (inactive) | 14.7% (inactive) | 67.9% (inactive) | 60.7% (inactive) | 84.4% (inactive) | 96.3% (inactive) | 55.8% (inactive) | 22.9% (inactive) | 54.7% (inactive) | 4.92% (active) | 33.6% (inactive) | 55.5% (inactive) | 56.8% (inactive) | 54.9% (inactive) | 66.6% (inactive)
CC1=C[C@H]2O[C@@H]3C[C@H]4OC(=O)/C=C\C=C\[C@H]([C@@H](C)O)OCC[C@@H](C)[C@H](O)C(=O)OC[C@@]2(CC1)[C@]4(C)[C@]31CO1 | -36.6% (active) | -43.4% (active) | -25.2% (active) | -76% (active) | -90.2% (active) | -66.6% (active) | -79% (active) | -19.2% (active) | -10.5% (active) | -12.8% (active) | -16.8% (active) | -19% (active) | -18.6% (active) | -13.4% (active) | -6.56% (active) | -19% (active) | 0.381% (active) | -7.85% (active) | -27.7% (active) | 4.84% (active)
COc1cccc2c1cc([N+](=O)[O-])c1c(C(=O)O)cc3c(c12)OCO3 | 102% (inactive) | 95.9% (inactive) | 106% (inactive) | 103% (inactive) | 102% (inactive) | 103% (inactive) | 100% (inactive) | 99.6% (inactive) | 106% (inactive) | 102% (inactive) | 106% (inactive) | 108% (inactive) | 113% (inactive) | 106% (inactive) | 105% (inactive) | 95.8% (inactive) | 101% (inactive) | 94.9% (inactive) | 101% (inactive) | 104% (inactive)
COc1cc(OC)c(S(=O)(=O)N(CCCl)CCCl)cc1C(=O)/C=C/c1ccc(Cl)cc1 | – | 83.5% (inactive) | 67.1% (inactive) | 68.4% (inactive) | 87.1% (inactive) | 51.1% (inactive) | – | 58.8% (inactive) | 10.1% (inactive) | 59.8% (inactive) | 107% (inactive) | 83.4% (inactive) | 79% (inactive) | 76.3% (inactive) | 78.6% (inactive) | 74.4% (inactive) | 48.7% (inactive) | 15.8% (inactive) | 49.2% (inactive) | 23.4% (inactive)
